HCV inh – qHTS Assay for Inhibitors of Hepatitis C Virus (HCV); Huh7.5.1 HCVcc-Cre infection, luciferase reporter, 44 h; Potency, µM (titrated, usually from 41.8 µM), for inactives: at the top dose activity change, negative = inhibition, actives largely listed as inhibitors; 340,000 tested, 3.4% active; further: potency means the concentration at half of the fitted maximal effect; on the % scale 0 is the no-effect control and ±100 the full control effect
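Compounds are dispensed onto cells plated 4 h earlier at 1,000 per well, with HCVcc-Cre virus (about 0.5 moi) added next. Following 44 h of culture, luminescent signal is measured for 15 sec after 15 min with substrate at room temperature.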
HCMV antiviral – qHTS Assay for inhibitors of the human cytomegalovirus (HCMV). activity change, negative = inhibition, % at 57.5 µM. HFF cells, HCMV-luciferase reporter, 72 h; hits give low values. 410,000 tested, 4.5% active. AID 1259415, 2018; in the data active means activity change below about -60%; inconclusive means no clear call, values can overlap the other calls; inactive means above about -39%; further: on the % scale 0 is the no-effect control and ±100 the full control effect
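Compounds were evaluated in HFFs infected with an HCMV luciferase reporter virus (MOI 1 PFU/cell). Luciferase in lysates collected 72 h post infection served as the replication measure.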
Pf growth 48h – Primary qHTS for delayed death inhibitors of the malarial parasite plastid, 48 hour incubation; P. falciparum luciferase growth in erythrocytes, 48 h; Potency, µM (doses to about 28.7 µM), for the others: top-dose activity change, negative = inhibition, most hits filed as inhibitors; 310,000 tested, 5.9% active; AID 504832, 2011; further: potency means the concentration at half of the fitted maximal effect; on the % scale 0 is the no-effect control and ±100 the full control effect
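Luminescence readout; reporter = integrated firefly luciferase in P. falciparum. RBC culture at 2% hematocrit, 0.1% parasitemia final, 37 C/5% CO2; decreased signal taken as growth inhibition.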
Sm TGR inh – qHTS Assay for the Inhibitors of Schistosoma Mansoni Peroxiredoxins; AID 485364, 2010; purified TGR, DTNB reduction, TNB absorbance 405 nm; 360,000 tested, 3% active; Schistosoma mansoni thioredoxin glutathione reductase (TGR), Q962Y6; Potency, µM (series often up to 114 µM), for the others: at the top dose activity change, negative = inhibition, hits mostly inhibitors; further: potency means the concentration at half of the fitted maximal effect; on the % scale 0 is the no-effect control and ±100 the full control effect; nearly all actives have a fitted effect of over 60% in size
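TGR 20 nM + NADPH 100 uM (dispensed conc.), cpd preinc 15 min RT; start with NADPH (500 uM addition) then DTNB (15 mM addition). Kinetic TNB absorbance, 405 nm filter. Four-parameter Hill fit across titration.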
Pf growth 96h – Primary qHTS for delayed death inhibitors of the malarial parasite plastid, 96 hour incubation; P. falciparum luciferase reporter growth, 96 h; Potency, µM (titrated, usually from 28.7 µM), for the others: top-dose activity change, negative = inhibition, usual class: inhibitors; 320,000 tested, 6.9% active; further: potency means the concentration at half of the fitted maximal effect; on the % scale 0 is the no-effect control and ±100 the full control effect
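Luminescence readout: decreased luciferase signal marks inhibited growth of reporter-expressing P. falciparum in infected red cells (2% hematocrit, 0.05% parasitemia final), exposed to compound two generations (96 h, 37 C, 5% CO2).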
SARS PLpro yeast – qHTS of Yeast-based Assay for SARS-CoV PLP. S. cerevisiae expressing SARS-CoV PLpro, growth rescue. Potency, µM (titrated, usually from 32.9 µM), for inactives: at the top dose activity, positive = growth rescue, hits mostly activators. 330,000 tested, 0.19% active; calls by dose curve; further: potency means the concentration at half of the fitted maximal effect; 0% is about no effect; nearly all actives have a fitted effect of over 55% in size
The depositor's hits bear a star; ? = inconclusive; . = no result shown; [ ] = remark or other dose. Hits are enriched below; roughly 15% of the tested compounds scored in any of these assays. Unless noted, the call rests on the fitted dose curve; in most records, active means well fitted curve in the direction sought with a large enough effect; inconclusive means small, poorly fitted or top-dose-only effect, or another doubt; inactive means no such curve, though single readings can be large; an effect the other way counts as inactive or inconclusive.

SMILES | HCV inh | HCMV antiviral | Pf growth 48h | Sm TGR inh | Pf growth 96h | SARS PLpro yeast
O=C(NCCc1ccc(Cl)cc1)C(=O)NCC(c1ccco1)S(=O)(=O)c1ccccc1 (centres undefined) | . | 38 | . | ? | . | .
COC(=O)N1CCC2CC1c1c(Cl)cccc12 (centres undefined) | . | -16 | . | . | . | .
COc1ccc(-n2nc(C(=O)NCC(=O)NCc3cccc(F)c3)c3ccccc3c2=O)cc1Cl | ? | 43 | -24% | -5% | 0% | 2%
Cc1cc(C(C)(C)C)cc(CN2CCN(S(=O)(=O)c3cccs3)CC2)c1O | . | -77* | . | . | . | .
Cc1ncc(CN2CCC(C(=O)Nc3ccc(-n4cccn4)cc3)CC2)s1 | -14% | 8 | 1µM* | -17% | 9% | 16%
CCCc1nn2c(=O)cc(COC(=O)c3ccccc3NC(=O)COc3ccccc3F)nc2s1 | . | 25 | . | -3% | . | .
[O-]/C(=C(\C(=S)Nc1cccc2ccccc12)[n+]1ccccc1)c1ccc(Cl)s1 | 3% | 32 | ? | -17% | ? | 17%
CC(C)(C)NC(=O)CSc1ncccc1-c1nc2ccccc2[nH]1 | 4% | -32 | -4% | -28% | ? | 10%
CC1(NC(=O)CCc2nc3sc4c(c3c(=O)[nH]2)CCCC4)CCS(=O)(=O)C1 (centres undefined) | ? | -1 | -9% | 0% | ? | -1%
C=CC(=O)NN(C)c1ncc(C(F)(F)F)cc1Cl | -6% | ? | -23% | . | -3% | -1%
O=C(Nc1ccc([N+](=O)[O-])cc1)N1CCCCC1 | 18% | -26 | 23% | 3% | 8.3µM* | -1%
Cc1ccc(-n2cnc3c(=O)[nH]cnc32)cc1[N+](=O)[O-] | 8% | 6 | . | . | . | .
COC(=O)c1ccccc1NC(=O)c1ccccc1N(C)S(C)(=O)=O | -5% | 92 | 10% | 10% | -19% | 2%
COc1ccc(C2Nc3ccccc3C(=O)N2c2ccc(C)cc2)cc1Cn1nnc2ccccc21 (centres undefined) | 4% | -21 | 13µM* | 0% | ? | 3%
COc1cccc(C(=O)NNC(=S)NC2CCCCC2)c1 | 3% | -5 | 184% | 5% | ? | 3%
CCN(CC)S(=O)(=O)c1cc(NC(=O)C2CSC3(C)CCC(=O)N23)ccc1C (centres undefined) | -25% | -12 | ? | 2% | ? | 0%
CC1(C(=O)NS(=O)(=O)C2CC2)CCCN(C(=O)c2c(F)cccc2F)C1 (centres undefined) | . | -6 | . | . | . | .
Cc1cc(C(=O)COc2ccc(F)cc2Br)c(C)n1C1CC1 | ? | ? | ? | -10% | 10µM* | -4%
COc1cc2c(cc1OC)C(C)N(CC(=O)Nc1ccc(S(=O)(=O)N3CCCC3)cc1)CC2 (centres undefined) | ? | ? | 12µM* | 35µM* | ? | -7%
COC(=O)[C@H]1[C@H]2C[C@@H]3c4[nH]c5ccccc5c4CCN3C[C@H]2C[C@@H](OC(=O)c2cc(OC)c(OC)c(OC)c2)[C@@H]1OC | . | . | 0.38µM* | . | 5% | .
Nc1ccc2c(c1)C(=O)c1cc(N)c(Cl)cc1-2 | 25µM* | 37 | . | . | . | .
COc1cc2oc(-c3ccc(O)cc3)cc(=O)c2c(OC)c1O | -16% | 28 | ? | 4% | ? | 0%
C[C@@H]1COc2cc(NCCCN3CCOCC3)ccc2S(=O)(=O)N1 | . | 2 | . | . | . | .
c1ccc(Nc2nc(N3CCOCC3)nc(N3CCOCC3)n2)cc1 | ? | 66 | ? | -6% | -13% | -10%
O=C(Cc1cccc(C(F)(F)F)c1)Nc1cc(S(=O)(=O)N2CCOCC2)ccc1N1CCCC1 | -6% | -12 | ? | -28% | ? | -3%
SMILES | HCV inh | HCMV antiviral | Pf growth 48h | Sm TGR inh | Pf growth 96h | SARS PLpro yeast
O=c1c2cc(NC(=S)NC3CCCCC3)ccc2nc2n1CCCCC2 | ? | -80* | ? | -5% | ? | -2%
CCCC[C@H]1COCCS(=O)(=O)N1Cc1ccccc1F | 6% | -99* | 1% | -1% | 4% | -4%
O=C1COc2ccc(C(=O)COC(=O)CCCOc3ccccc3)cc2N1 | . | 4 | . | . | . | .
O=C(Nc1cc(S(=O)(=O)N2CCOCC2)ccc1O)c1ccc(NS(=O)(=O)c2ccc(Cl)s2)cc1 | ? | -23 | 32% | -25% | -3% | 13%
CN(C)CCn1c(SCc2ccccc2C#N)nc2c(sc3ccccc32)c1=O | -8% | -67* | ? | -7% | 6.6µM* | -3%
CCOc1cc(CNc2ccc3c(c2)CCC3)ccc1O | -10% | 65 | 12% | ? | 19% | 3%
CC(C)CNC(=O)c1ccccc1NC(=O)CN(c1ccccc1)S(=O)(=O)N(C)C | -29% | -28 | 10µM* | 14% | -1% | 0%
COc1ccc2nc(NC(=O)c3cccc(-c4cc5ccccc5oc4=O)c3)sc2c1 | 11µM* | 1 | ? | -6% | 4.7µM* | 8%
CCOc1ccccc1CN1CCC(Oc2ccc(C(=O)NCc3ccccn3)cc2)CC1 | -26% | 6 | 10µM* | -23% | ? | 3%
COc1cccc(C(=O)Cn2c(=O)n(CC3CCCO3)c(=O)c3ccccc32)c1 (centres undefined) | -4% | -4 | . | -11% | 12µM* | 7%[6.58 µM]
CCCN(CCC)CCCNC(=O)Cn1ncn2c(cc3sc(CC)cc32)c1=O | . | -31 | . | 5% | . | .
CC(C)C[C@H](NC(=O)c1[nH]cnc1C(=O)N[C@H](C)c1ccccc1)C(=O)OC(C)(C)C | -24% | ? | ? | -29% | ? | -2%
COc1ccccc1/C=C1\Oc2cc(OC(=O)N3CCOCC3)ccc2C1=O | ? | 74 | 4% | 6% | 1% | -1%
C=CC[n+]1cccc(-c2cc3ccc(C)cc3[nH]2)c1 | -9% | 12 | ? | -4% | 5.2µM* | 1%
CCCC(=O)Nc1nc(C)c(-c2csc(Nc3ccc(Cl)cc3)n2)s1 | -4% | -37 | 0.83µM* | 1% | ? | -16%
CCOc1ccccc1CN1CCNC(=O)C1CC(=O)NC1CCCCCCC1 (centres undefined) | 7% | -62* | . | . | . | .
CCC1Sc2ccc(S(=O)(=O)CCC(=O)Nc3cccc(Br)c3)cc2NC1=O (centres undefined) | 3% | 2 | 20% | -3% | ? | -4%
Clc1ccc(-c2cn(-c3nc4ccccc4s3)nn2)cc1 | . | 77 | . | . | . | .
Oc1ccc(Cl)cc1N=Cc1sc2ccccc2c1Cl | -29% | ? | ? | ? | 2.3µM* | -11%
CCCc1c(C(=O)NNc2cccc(Cl)c2)cnn1-c1ccccc1 | ? | ? | 4% | -10% | 10% | -2%
C[C@@H](NC(=O)/C(C#N)=C/c1ccc(O)c(O)c1)c1ccccc1 | ? | -98* | ? | -17% | ? | .
